# An excerpt weighted towards active compounds, which were near 9.5% of everything screened.
# Pf growth 96h: P. falciparum growth inhibition at 96 hour, primary screen for plastid delayed-death inhibitors | Potency, µM (top dose mostly 28.7 µM), inactives show top-dose activity change, negative = inhibition, most hits filed as inhibitors | P. falciparum luciferase reporter growth, 96 h | AID 504834 | actives 6.9% (n = 320,000); note: % is set by controls: 0 for no effect and ±100 for the full control effect
#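 Erythrocytes infected with luciferase-expressing P. falciparum were dispensed at 2% hematocrit and 0.05% parasitemia (final), then incubated with compounds 96 hours at 37 C in 5% CO2. Luminescence after detection reagent addition reported growth.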
# SARS PLpro yeast: blocks SARS-CoV papain-like protease in a yeast assay; Potency, µM (top dose mostly 32.9 µM), inactives show at the top dose activity, positive = growth rescue, usual class: activators; S. cerevisiae expressing SARS-CoV PLpro, growth rescue; actives 0.19% (n = 330,000); AID 485353; calls by dose curve; note: 0% is about no effect; nearly all actives have a fitted effect of over 55% in size
# NS1 inh: blocks influenza NS1 protein function | AID 2326 | actives 0.4% (n = 270,000) | Potency, µM (highest dose often 46.1 µM), for inactives: at the top dose activity, positive = more growth; calls by dose curve; note: actives are rising curves; nearly all actives have a fitted effect of over 50% in size
#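 Growth recovery, yeast-based: influenza A NS1 expressed in S. cerevisiae causes slow growth, and suppressors are detected by OD600. The parent strain without NS1 is used as positive control.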
# RE007 growth inh: less growth of the S. pombe RE007 Vpr strain; S. pombe RE007 Vpr strain, BacTiter-Glo ATP luminescence, 24 h; Potency, µM (top dose mostly 92.2 µM), without a hit: at the highest dose activity change, negative = less growth, hits mostly inhibitors; actives 0.21% (n = 360,000); AID 651644; active = well fitted falling curve with a large enough effect; inconclusive = small, poorly fitted or top-dose-only effect; inactive = no such curve, though single readings can be large or run the other way; note: % is set by controls: 0 for no effect and ±100 for the full control effect; nearly all actives have a fitted effect of over 50% in size
#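 Fission yeast RE007 carrying one integrated HIV-1 vpr copy, seeded at OD 0.01 in PMG+AL medium with 23 nL pinned compound. Grown 24 h at 30 degrees; viability read by BacTiter-Glo luminescence after 5 min.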
# Pf growth 48h: P. falciparum growth inhibition at 48 hours (one generation); P. falciparum luciferase growth in erythrocytes, 48 h; Potency, µM (series often up to 28.7 µM), for the others: top-dose activity change, negative = inhibition, most hits filed as inhibitors; actives 5.9% (n = 310,000); AID 504832; note: % is set by controls: 0 for no effect and ±100 for the full control effect
#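 Read-out is firefly luciferase luminescence from an integrated reporter in P. falciparum, so falling signal marks reduced parasite growth. Infected erythrocytes were at 2% hematocrit and 0.1% parasitemia (final) in Albumax-supplemented RPMI 1640.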
# Numbers without * were called inactive; u = inconclusive; x = not tested or not shown; [ ] = another dose, or the depositor's remark. Unless noted, calls come from the whole dose curve; as a rule, active = well fitted inhibition curve with a large enough effect; inconclusive = small, poorly fitted or top-dose-only effect, or another doubt; inactive = no such curve, though single readings can be large or run the other way. Potency is the fitted concentration of half-maximal effect.
SMILES,Pf growth 96h,SARS PLpro yeast,NS1 inh,RE007 growth inh,Pf growth 48h
COc1ccc(N2C(=O)CC(N3CCN(c4cccc(Cl)c4)CC3)C2=O)cc1 (configuration not stated),-30%,-7%,7%,4%,29%
O=c1c2ccccc2nc2c3ccccc3c(NCCN3CCOCC3)nn12,10%[5.75 µM],2%,-1%,x,0%
O=C(NCc1ccccc1)c1ccc(C(=O)N(C2CCCCC2)C2CCCCC2)cc1,9.3µM*,5%,4%,-16%,x
CCCCc1nc2cc(C(=O)N(C)C3CCOCC3)ccc2o1,29%,0%,-9%,-9%,51%
Cc1cccc(NC(=O)CNC(=O)CN2C(=O)NC3(CCc4ccccc43)C2=O)c1C (configuration not stated),-2%,4%,x,1%,u
CN1C(=O)[C@H]2[C@@H](/C=C/c3ccccc3)N3C(=O)CN(Cc4ccccn4)C(=O)[C@@]3(C)[C@H]2C1=O,35%,-10%,2%,9%,2%
Cc1ccc(C2C=C(c3ccc4c(c3)OCO4)Nc3ncnn32)cc1 (configuration not stated),12µM*,14%,-49%,u,u
Cc1ccc(C(=O)N2N=C(c3ccccc3O)CC2c2ccccc2)cc1 (configuration not stated),u,1%,-3%,2%,10µM*
Cc1c(C(=O)NCc2cccnc2)oc2ccc(S(=O)(=O)N3CCCCC3)cc12,u,7%,-15%,7%,5.2µM*
O=C(Nc1cccc(S(=O)(=O)N2CCCC2)c1)c1cc(-c2ccccn2)nc2ccccc12,u,0%,x,5%,12µM*
CCc1ccc(NC(=O)Cn2cnc([N+](=O)[O-])c2)cc1,211%,3%,0%,-1%,15%
CC(=O)N1c2ccc(S(=O)(=O)N(C)CC(=O)NCc3ccc(C)cc3)cc2CC1C (configuration not stated),u,1%,8%,-13%,2%
O=C(NCCc1ccccc1)C1CCN(S(=O)(=O)c2cccnc2)CC1,7.4µM*,-4%,-25%,12%,x
O=C(NCc1cc2ccccc2[nH]1)C1CCC(=O)N(CCCN2CCCC2=O)C1 (configuration not stated),10µM*,5%,4%,-4%,2%
O=C(CCc1ccccc1)NNC(=O)c1ccncc1,x,0%,x,7%,x
CCCN1CCc2c(sc(NC(=O)c3ccc(S(=O)(=O)N(C)c4ccccc4)cc3)c2C(N)=O)C1,9.3µM*,-2%,19%,-12%,9.3µM*
Cc1cc2c(cc3c(=O)n(CC(=O)NCCCN4CC(C)CC(C)C4)ncn32)s1 (configuration not stated),-28%,1%,-10%,-10%,-26%
Cc1cc(Cl)ccc1OC(C)C(=O)Nc1cnn(CCCC(=O)O)c1 (configuration not stated),4%,-2%,7%,-5%,40%
N#Cc1c(NC(=O)c2cnccn2)sc2c1CCCC2,73%,-44%,9%,-14%,175%
CCOc1ccc2c(c1)C(c1ccc(C)cc1)=NNC(c1ccc(OC)cc1)=N2,x,-1%,u,-7%,u
CCCOc1cccc(C2C(C(=O)c3cc4ccccc4o3)=C(O)C(=O)N2c2cc(C)on2)c1 (configuration not stated),3.7µM*,u,6%,3%,u
Cc1ccc(-n2c3c(c(=O)[nH]c2=O)C(NS(=O)(=O)c2ccc(Cl)cc2)(C(F)(F)F)C(=O)N3)cc1 (configuration not stated),13µM*,3%,6%,-1%,u
Cc1cc(NC(=O)c2cc(-c3cccc(OCC(C)C)c3)nc3ccccc23)no1,2.3µM*,-3%,14%,2%,u
CC(C)n1nc(C(=O)Nc2cccc(S(=O)(=O)N3CCOCC3)c2)c2ccccc2c1=O,10µM*,-1%,x,3%,u
COCCNC(=O)C1CCCN(C(=O)C2(c3ccc(Cl)cc3)CCCC2)CC1 (configuration not stated),x,x,x,-5%,x
SMILES,Pf growth 96h,SARS PLpro yeast,NS1 inh,RE007 growth inh,Pf growth 48h
O=C(NCCC1=CCCCC1)c1ccc(Cl)c(S(=O)(=O)N2CCCCC2)c1,5.9µM*,-6%,-59%,2%,9.3µM*
C[C@H](CO)N1C[C@H](C)[C@@H](CN(C)C(=O)NC2CCCCC2)Oc2ccc(NS(C)(=O)=O)cc2C1=O,x,-11%,x,-2%,x
CCN1C(=NCCc2cccs2)N[C@@H](c2cccs2)C(C(=O)OC)=C1C,u,-5%,9%,-13%,7.4µM*
C/C(=N/NS(=O)(=O)c1cc(C)ccc1C)c1ccc2c(c1)OCO2,12µM*,1%,-6%,-11%,-1%
CC(=O)NC(c1ccc([N+](=O)[O-])cc1)c1c(O)ccc2ccccc12 (configuration not stated),-23%,0%,3%,-27%,u
CCS(=O)(=O)N1CCC(C(=O)NCc2ccco2)CC1,-153%,-1%,-13%,2%,1%
Clc1ccc(CN2CCN(c3ncccn3)CC2)c(Cl)c1,7%,5%,-19%,0%,-3%
O=C(NCCCc1ccccc1)c1ccc(F)cc1,17µM*,1%,-8%,52%,38%
COc1ccccc1N1CCN(Cc2ccco2)CC1,-1%[5.75 µM],1%,2%,12%,2.3µM*
CCNC(=O)CN(C1CCCCC1)S(C)(=O)=O,16%,-3%,2%,0%,-6%
Cc1ccc(NS(=O)(=O)c2cccc(C(=O)NCC(c3cccs3)N3CCOCC3)c2)cc1 (configuration not stated),u,-1%,x,-4%,u
CCCN(CC(=O)Nc1ccccc1C)C(=O)/C=C/c1ccc(S(=O)(=O)N2CCCCCC2)cc1,u,-1%,x,-3%,13µM*
Cn1c(SCc2ccc(C(=O)Nc3nccs3)cc2)nnc1-c1ccccc1,x,0%,7%,10%,2.3µM*
CC(CCc1ccc(O)cc1)NC1C2CC3CC(C2)CC1C3 (configuration not stated),-86%,u,-9%,8%,13µM*
CC(C)(C)NC(=O)COC(=O)c1ccc(Cl)c(S(N)(=O)=O)c1,20%,-7%,x,3%,16%
CCN(CC)C(=O)c1cnn(-c2ccccc2)c1NC(=O)c1ccccc1F,0.93µM*,-14%,11%,-2%,-12%
Cc1ccc(CSC2=Nc3ccccc3C3=NC(CCC(=O)NCc4ccco4)C(=O)N23)cc1 (configuration not stated),24%,-7%,3%,-7%,u
O=C(O)CCC(=O)N1CCC(n2nnc3cc(C(F)(F)F)ccc32)CC1,0%,-5%,-1%,8%,2.1µM*
CCOC(=O)c1cnc2c(ccc3ccccc32)c1NCCCN(C)C,u,-7%,-5%,u,4.1µM*
O=C(N/N=C/c1cccnc1)c1cc(-c2ccccc2OCc2ccccc2)n[nH]1,u,-2%,10%,1%,10µM*
O=C(N/N=C/c1cccnc1)c1ccccc1OCc1ccc(Br)cc1,3%,-1%,x,21%,9.3µM*
CC(C)(C)c1cc(-n2ccnc2)n2ncc(-c3ccc(Cl)cc3)c2n1,56%,8%,10%,-2%,80%
CCOC(=O)c1c(NC(=O)CCC(=O)O)sc2c1CC(C)(C)OC2,6%,1%,-5%,1%,-11%
COc1ccc(C2(C)NC(=O)N(CC(=O)Nc3ccc(Br)cc3F)C2=O)cc1OC (configuration not stated),3.7µM*,-2%,6%,-3%,u
c1ccc2c(c1)nc(N1CCCCC1)c1ccccc12,48%,-2%,-39%,-3%,34%
